Measured values published in PubChem BioAssay (NCI).
Compounds without any hit were thinned out: in the full panel of roughly 83,000, 20% have a hit.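 The test compound was applied at a single concentration to cells in 96-well plates for 48 hours, and percent growth was recorded.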 Activity calls are given as the source filed them. How the source made its calls: active means growth percent below 10; inactive means the rest.

system: SK-OV-3 ovarian; assay: NCI-60 one-dose screen, 48 h (100 = growth as untreated, 0 = no growth, -100 = all killed); conditions: 10 µM unless noted

Structure (SMILES)	growth
O=C(OCC(O)(CO)C(=O)NC12CC3CC(CC(C3)C1)C2)c1ccc(Cl)cc1 (stereo not given)	99.7% (inactive)
Cn1ccnc1C(=O)/C=C/c1ccc(CC(=O)Nc2cc(F)c(F)c(F)c2)cc1	85.2% (inactive)
Cc1ccc(Nc2cc(N)nc(N)n2)cc1	98.1% (inactive)
Cc1nc2ccccc2c(/C=C/c2ccc(Cl)cc2)c1C(=O)/C=C/c1ccccc1	57.4% (inactive)
NS(=O)(=O)Oc1cccc(-c2nc3sccn3c2-c2ccccc2)c1	76.7% (inactive)

system: IGROV1 ovarian; assay: as above; conditions: 10 µM unless noted

Structure (SMILES)	growth
CNC(=O)c1cc(Oc2ccc3nc(NC(=O)Nc4ccc(F)cc4F)sc3c2)ccn1	84.2% (inactive)
CCOC(=O)c1c2c(n3ccc(NC(=O)CCN4CCCC4)cc13)C(=O)c1ncccc1C2=O	-71.1% (active)
CNC(=O)c1cc(Oc2ccc3nc(NC(=O)c4cc(C(F)(F)F)cc(C(F)(F)F)c4)sc3c2)ccn1	30.9% (inactive)
CC(=O)CC(=O)c1ccccc1.[Cu+2]	87% (inactive)
O=c1c2cccc3c(N4CCOCC4)ccc(c32)c2nc3ccccc3n12	58.3% (inactive)
CN(C)C(=O)OCc1ccc2c(Cl)cc(Cl)c(O)c2n1	40.9% (inactive)
COc1ccc(-c2ccc(-c3ccc(C(=N)N)nc3)s2)cc1	-84.3% (active)
CN1CCN(c2ccc(Nc3ncc4[nH]c(=O)n(Cc5ccccc5N)c4n3)cc2)CC1	77.6% (inactive)
NC(=N\N=C/c1ccc(Cl)cc1Cl)/C(N)=N\N=C/c1ccc(Cl)cc1Cl	15.8% (inactive)
C=C1C(=O)O[C@H]2[C@H]1CC/C(COC(=O)NCc1ccc(Cn3c(=O)sn(CCCC)c3=O)cc1)=C\CC[C@@]1(C)O[C@@H]21	36.4% (inactive)
